Results published in PubChem BioAssay AID493199 (National Center for Advancing Translational Sciences (NCATS), 2011).
The list shows a part of the results. Results filed as inconclusive are left out. Activity calls are given as the source filed them. The call rests on the fitted dose curve; in most records, active means well fitted inhibition curve with a large enough effect; inconclusive means small, poorly fitted or top-dose-only effect, or effect the other way; inactive means no such curve, though single readings can be large or run the other way.

Target: Muscleblind-like protein 1 (Homo sapiens) (UniProt Q9NR56)
Assay: qHTS Assay for Inhibitors of MBNL1-poly(CUG) RNA binding: Initial hit validation from the primary screen
Conditions: TR-FRET MBNL1-His / biotin-(CUG)12 binding, 60 min
Excerpt: NIH Chemical Genomics Center [NCGC] NIH Molecular Libraries Probe Production Centers Network [MLPCN] MLPCN Grant: R03 MH087421-01 Assay Submitter (PI): Charles Thornton NCGC Assay Overview: Expanded CTG repeats in the 3' untranslated region of the DM protein kinase (DMPK) gene causes type I myotonic dystrophy (DM1). DM1 is a multi-systemic disease with a prevalence of 1/7000. Clinical features include myotonia, progressive muscle weakness and wasting, cardiac arrhythmia, insulin resistance, hypersomnolence, cataracts, and other symptoms. The pathogenic effect of expanded CTG repeats stems from deleterious effects of the mutant transcript. CUGexp mRNA accumulates in nuclear foci and sequesters proteins of the muscleblind family, of which MBNL1 is the most common family member in skeletal muscles. The binding interaction between MBNL1 and CUGexp tracts leads to deregulation of alternative splicing and is therefore a key molecular step in the pathogenesis of DM1. To target this binding interaction, we optimized a protein-RNA binding assay in 1536-well format for identification of small molecule inhibitors of biotinylated (CUG)12 and his-tagged MBNL1 binding. Protein-RNA complex of MBNL1-His and Biotin-(CUG)12 captures the detection reagents terbium-labeled anti-His antibody and streptavidin conjugated XL665. This brings the terbium label within close proximity to XL665 to allow time-resolved fluorescence resonance energy transfer (TR-FRET). Inhibitors of MBNL1-(CUG)12 binding will disrupt TR-FRET. This deposition presents the initial confirmation of hits from the primary screen in the same assay.
NCGC Assay Protocol Summary: This is a TR-FRET binding assay with MBNL1-His and Biotin-(CUG)12 RNA. The assay uses a ratiometric measurement. […] (3) Add 1 ul of terbium labeled anti-His antibody (0.055 ng/ul final concentration) (4) Add 1 ul of streptavidin-XL665 (5 nM final concentration) (5) Incubate 60 min at room temperature (6) Detect the assay plate in a EnVision plate reader (PerkinElmer) with Ex=340 nm, Em1=665 nm and Em2=545 nm. […]

Sequence of Muscleblind-like protein 1 (Homo sapiens) (Q9NR56 whole entry, looked up): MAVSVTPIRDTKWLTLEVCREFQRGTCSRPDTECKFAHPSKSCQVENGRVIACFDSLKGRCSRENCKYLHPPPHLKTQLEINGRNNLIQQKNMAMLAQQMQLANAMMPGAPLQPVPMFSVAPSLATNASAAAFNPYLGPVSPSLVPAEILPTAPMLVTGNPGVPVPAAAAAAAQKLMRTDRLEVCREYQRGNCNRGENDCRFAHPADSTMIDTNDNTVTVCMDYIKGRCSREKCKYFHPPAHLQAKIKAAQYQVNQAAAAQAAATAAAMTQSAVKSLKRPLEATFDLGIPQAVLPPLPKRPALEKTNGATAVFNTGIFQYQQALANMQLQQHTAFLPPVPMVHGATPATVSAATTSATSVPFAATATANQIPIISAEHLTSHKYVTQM

Potency, active:
COc1cccc(NC(=O)Cn2cnc3sc(C)c(S(=O)(=O)N4CCN(C)CC4)c3c2=O)c1 16.3 µM, COc1ccc(Cc2n[nH]c(=S)n2NC(=O)Nc2ccc(C)cc2)cc1 20.6 µM, CCOC(=O)c1c(C)[nH]c2c1-c1ccccc1C(=O)C2=O 3.26 µM
